High-throughput results from PubChem BioAssay.
CRE-bla Fsk = modulators of forskolin-stimulated CRE signaling in CHO cells; CHO CRE-bla reporter (cAMP response element driving beta-lactamase), forskolin EC10, beta-lactamase ratio; Potency, µM (top dose mostly 38.2 µM), hits mostly activators; actives 2.5% (n = 71,000); AID 662; active = well fitted activation curve with a large enough effect in the signal ratio, with a control signal flat, not every such curve was filed as active; inconclusive = small, poorly fitted or top-dose-only effect, or effect the other way, or a change in a side signal; the % refers to the signal ratio
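qHTS titration format; CRE-bla CHO reporter; stimulus EC10 NKH 477, a water-soluble forskolin. Read: CCF4 460/530 nm ratio. Potency expressed as AC50 for activators or inhibitors.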
Epigenetic mod = derepresses silenced GFP locus in mouse C127i cells. AID 597. actives 0.09% (n = 68,000). Potency, µM (titrated, usually from 46.1 µM). mouse C127i GFP locus derepression, cytometry, 30 h
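Locus derepression in mouse mammary C127i cells whose integrated CMV-GFP reporter is normally silent; GFP expression after 30 h compound treatment was quantified by counting fluorescent cells.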
IkB signaling = suppresses IkB signaling in ABC-DLBCL reporter cells. ABC-DLBCL IkBa-CBG/CBR dual luciferase ratio, 4 h; response scale: scaled: untreated 0%, proteasome inhibitor 100%. Potency, µM (series often up to 57.1 µM). actives 0.04% (n = 110,000). AID 445; active = well fitted curve in the direction sought with a large enough effect in the signal ratio, not every such curve was filed as active; inconclusive = small, poorly fitted or top-dose-only effect, or a change in a side signal; the % refers to the signal ratio;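 also: the direction sought is a rising ratio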
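In this assay, an IκBα–CBG68 fusion accumulates when IKK-driven degradation is blocked; native CBR normalizes for cell number. OCI-Ly3 cells were treated 4 h with compound and doxycycline, then green and red light read after Chroma-Glo addition.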
Peg3 imprint = genomic imprint erasure induction | mouse ES Peg3-LacZ reporter, beta-gal luminescence, 40 h | Potency, µM (doses to about 60.7 µM), actives largely listed as activators | actives 0.02% (n = 110,000) | AID 1948
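Gelatin-coated wells received 300 freshly trypsinized female ES cells with a Peg3LacZ-Neo reporter on the maternal allele, then incubated 40 hours at 37C. BetaGlo was added for 5 minutes at room temperature before a single luminescence read.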
HBB splice mod = modulators of hemoglobin beta chain splicing | HBB splicing reporter cell assay, activation; EGFP reporter with mutant IVS2-654 intron; response scale: normalised to 500 nM splice-correcting PNA | Potency, µM (titrated, usually from 46.1 µM), hits mostly activators | actives 0.06% (n = 65,000)
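HeLa cells stably expressing EGFP interrupted by mutant beta-globin intron 2 (IVS2-654), 500/well in 2% FCS. Treated with compound for 2 days at 37C. Splicing correction scored as total well GFP intensity (488 nm excitation, 500-520 nm emission); 500 nM antisense PNA served as control.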
Hits are given with their value; – = inactive; ? = inconclusive; · = no result given; [ ] = another dose, or the depositor's remark. This is one part of a sample in which hits are shown more often than they occur. Unless noted, calls follow the shape of the dose curve; as a rule, active = well fitted curve in the direction sought with a large enough effect; inconclusive = small, poorly fitted or top-dose-only effect, or another doubt; inactive = no such curve, though single readings can be large; an effect the other way counts as inactive or inconclusive.

SMILES	CRE-bla Fsk	Epigenetic mod	IkB signaling	Peg3 imprint	HBB splice mod
OC[C@H](S)CS	–[7.6 µM]	3.2µM	?	–[10.9 µM]	–[9.22 µM]
Cc1cc(N2CCOCC2)nc(SCC(=O)c2ccccc2)n1	?	–	?	–	–
Cc1nc2nc(Cc3ccccc3)nn2c(C)c1Cl	10µM	–	–	–	–
CN(C)c1ncc2ncc(=O)n(Cc3cccs3)c2n1	7.94µM	–[9.22 µM]	–[11.4 µM]	·	–
Brc1ccc2c(c1)c1nc3ccccc3nc1n2CCN1CCOCC1	13µM	–	–	–	–
N#CCSc1nc2c(cc1C#N)CCCC2	13µM	–	–	–	–
N#Cc1cc2c(nc1SCc1cccnc1)CCCCC2	?	–	–	–	–
COc1cc(-c2nnc(SCC(=O)c3cc(C)n(CC4CCCO4)c3C)o2)cc(OC)c1OC (centres undefined)	4µM	–	?	–	–
COc1ccc(N2CCN(Cc3nc4c(c(=O)[nH]c(=O)n4C)n3Cc3ccccc3)CC2)cc1	·	·	–	–[10.9 µM]	·
O=C(NCCc1ccc(Cl)cc1)c1ccc2c(c1)N(Cc1cccc(Cl)c1)C(=O)c1ccccc1S2(=O)=O	·	·	–	?	·
CCC(Sc1ccc2nnc(-c3ccc(OC)c(OC)c3)n2n1)C(=O)O (centres undefined)	–	–	–	–	–
N#CC(C(=O)NC1CC1)c1nc2ccccc2nc1N1CCCC1 (centres undefined)	5µM	–	–	–	–
CN1CCN(c2nc(-c3ccoc3)nc3ccccc23)CC1	?	–[9.22 µM]	–[11.4 µM]	–	–
COc1cc(-c2nnc(SCc3ccccc3Cl)o2)cc(OC)c1OC	4µM	–	–	–	–
CCCC1(c2ccccc2)NC(=O)N(CC(=O)c2[nH]c(C)c(C(=O)OCC)c2C)C1=O (centres undefined)	10µM	–	?	–	–
Cc1nc(N2CCN(c3ccccc3)CC2)c2c3c(sc2n1)CCC3	3.98µM	–	?	–	–
O=C(CSc1nc(Nc2ccccc2)nc(N2CCOCC2)n1)Nc1ccc2c(c1)OCCO2	6.31µM	–	?	–	–
C=CCn1c(SCc2cc(=O)n3ccsc3n2)nc2scc(C3CC3)c2c1=O	1.6µM	–	?	–	–
COc1ccc(Cn2c(=O)n(Cc3ccco3)c(=N)c3c4c(sc32)COC(C)(C)C4)cc1	?	–	–	–	–
Cc1cccc(-n2cnc3c(c2=O)c2nc4ccccc4nc2n3Cc2ccco2)c1	?	–	–	–	–
CC1(C)Cc2c(sc3c2c(=N)n(Cc2ccco2)c(=O)n3Cc2ccc(F)cc2)CO1	3.98µM	–	–	–	–
COc1cc(OC)c(/C=C2/C(=O)Nc3ccccc32)c(OC)c1	?	–	?	–	–
Cc1cc(C)c(NC(=O)c2cc3c(=O)n4ccccc4nc3n2C)c(C)c1	·	·	–	–[10.9 µM]	·
Cc1ccc2nc(CSc3nnc(-c4ccco4)n3-c3ccccc3)cc(=O)n2c1	5µM	–	–	–	–
N#Cc1c(N)n(CCOC(=O)c2cccc(Br)c2)c2nc3ccccc3nc12	·	–	·	·	·
SMILES	CRE-bla Fsk	Epigenetic mod	IkB signaling	Peg3 imprint	HBB splice mod
O=C(Oc1c(CN2CCOCC2)cc(Cl)c2cccnc12)c1ccc(F)cc1	–	–	–	–	–
CCCCn1c(NC(=O)c2ccccc2)c(C#N)c2nc3ccccc3nc21	10µM	–	?	–	?
CSc1nc(N2CCOCC2)c2ccccc2n1	10µM	–	–	–	–[0.369 µM]
COCCn1c(=O)c(-c2cccc(C#N)c2)nc2cnc(N3CCN(C)CC3)nc21	13µM	–[9.22 µM]	–[11.4 µM]	?	–
COc1ccc(N2CCN(C(=O)c3cccn3-c3nnc(N4CCCC4)s3)CC2)cc1	·	·	–	–[10.9 µM]	·
COc1ccc(CNC(=O)c2ccc3c(c2)N(Cc2c(F)cccc2Cl)C(=O)CS3)cc1	·	·	–	–[10.9 µM]	·
CN1CCN(c2ncc3nc(-c4cc(F)cc(F)c4)c(=O)n(CCC#N)c3n2)CC1	?	–[9.22 µM]	–[11.4 µM]	–	–
CCn1cc(C(=O)NCC(=O)OC)c2cc(OC)c(OC)cc2c1=O	?	–	–	–	–
COc1ccccc1OCCSc1nc2ccccc2c(=O)[nH]1	10µM	–	–	–	–[9.22 µM]
Oc1c(CN2CCN(c3ccccn3)CC2)cc(Cl)c2cccnc12	?	3.2µM	?	–	–
Cc1cc(NC(=O)CC(C)(C)C)nc2c1c(=O)oc1ccccc12	2µM	–	–	–	–
COc1c(C)cccc1C(=O)Nc1cc(-c2nn3c(C)nnc3s2)ccc1C	2.51µM	·	–	–	–
